# Experimental data: PubChem BioAssay AID1159580 (chemical genetic matrix, 2015)
# Hit rate of the full screen: of about 5,500 compounds, about 2,000 (36%) were called active. Roughly 18% stayed inconclusive and do not appear here. This is one part of the list. Values without a mark were called inactive. Rule as the data show it: active = normalized growth mostly below about 0.91 (no sharp cut-off); inconclusive = no clear call, values can overlap the other calls; inactive = mostly above about 0.92.
# Test: chemical genetic growth profiling, strain panel (AID 1159580);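 also: tested at 20 µM; growth read once vehicle control cultures reached saturation at 30 °C; 1 = growth at the plate median or of vehicle wells; lower values mean less growth of the strain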
# Conditions: growth OD
# [1] = S. cerevisiae deletion strains, locus YAL013W, strain DEP1, stronger effect = lower value
# [2] = S. cerevisiae deletion strains, locus YDR150W, strain NUM1, stronger effect = lower value
# [3] = S. cerevisiae deletion strains, locus YGR078C, strain PAC10, stronger effect = lower value
# [4] = S. cerevisiae deletion strains, locus YJR075W, strain HOC1, stronger effect = lower value
# [5] = S. cerevisiae deletion strains, locus YMR307W, strain GAS1, stronger effect = lower value
# [6] = S. cerevisiae deletion strains, locus YNL322C, strain KRE1, stronger effect = lower value
# [7] = S. cerevisiae deletion strains, locus YBR229C, strain ROT2, stronger effect = lower value
# [8] = S. cerevisiae deletion strains, locus YDL101C, strain DUN1, stronger effect = lower value
# [9] = S. cerevisiae deletion strains, locus YEL061C, strain CIN8, stronger effect = lower value
# [10] = S. cerevisiae deletion strains, locus YHR030C, strain SLT2, stronger effect = lower value
# [11] = S. cerevisiae deletion strains, locus YJR043C, strain POL32, stronger effect = lower value
# [12] = S. cerevisiae deletion strains, locus YLR039C, strain RIC1, stronger effect = lower value
# [13] = S. cerevisiae deletion strains, locus YLR262C, strain YPT6, stronger effect = lower value
# [14] = S. cerevisiae deletion strains, locus YNL153C, strain GIM3, stronger effect = lower value
# [15] = S. cerevisiae deletion strains, locus YPL241C, strain CIN2, stronger effect = lower value
smiles,measurement,setting,value
COc1cc(CNC(=O)CCCCCCC(C)C)ccc1O,normalized growth,[1],0.944
same,normalized growth,"S. cerevisiae deletion strains, locus YAL040C, strain CLN3, stronger effect = lower value",0.986
same,normalized growth,"S. cerevisiae deletion strains, locus YCL061C, strain MRC1 (second series), stronger effect = lower value",0.993
same,normalized growth,[2],1
same,normalized growth,"S. cerevisiae deletion strains, locus YDR363W, strain ESC2, stronger effect = lower value",0.974
same,normalized growth,"S. cerevisiae deletion strains, locus YER002W, strain NOP16, stronger effect = lower value",1
same,normalized growth,[3],0.999
same,normalized growth,[4],0.988
same,normalized growth,[5],0.973
same,normalized growth,"S. cerevisiae deletion strains, locus YNL175C, strain NOP13, stronger effect = lower value",1.01
same,normalized growth,"S. cerevisiae deletion strains, locus YNL197C, strain WHI3, stronger effect = lower value",0.981
same,normalized growth,"S. cerevisiae deletion strains, locus YNL224C, strain SQS1, stronger effect = lower value",0.981
same,normalized growth,[6],0.983
same,normalized growth,"S. cerevisiae deletion strains, locus YOR083W, strain WHI5 (second series), stronger effect = lower value",0.981
CCC[C@H]1CC2=C(C[C@@H](CC)CC3=C1C(=O)OC3=O)C(=O)OC2=O,normalized growth,"S. cerevisiae deletion strains, locus YBR021W, strain FUR4, stronger effect = lower value",1
same,normalized growth,[7],1.01
same,normalized growth,"S. cerevisiae deletion strains, locus YCL029C, strain bik1, stronger effect = lower value",1.02
same,normalized growth,"S. cerevisiae deletion strains, locus YDL035C, strain GPR1, stronger effect = lower value",1.03
same,normalized growth,"S. cerevisiae deletion strains, locus YDL074C, strain BRE1, stronger effect = lower value",1.02
same,normalized growth,[8],1.02
same,normalized growth,"S. cerevisiae deletion strains, locus YDL134C, strain PPH21, stronger effect = lower value",1.01
same,normalized growth,"S. cerevisiae deletion strains, locus YDL185W, strain tfp1, stronger effect = lower value",1.01
same,normalized growth,"S. cerevisiae deletion strains, locus YDL192W, strain arf1, stronger effect = lower value",1.02
same,normalized growth,"S. cerevisiae deletion strains, locus YDR101C, strain arx1, stronger effect = lower value",1.03
same,normalized growth,[2],1.01
same,normalized growth,"S. cerevisiae deletion strains, locus YDR162C, strain NBP2, stronger effect = lower value",1.01
same,normalized growth,"S. cerevisiae deletion strains, locus YDR318W, strain mcm21, stronger effect = lower value",0.998
same,normalized growth,"S. cerevisiae deletion strains, locus YDR388W, stronger effect = lower value",1.02
same,normalized growth,"S. cerevisiae deletion strains, locus YDR502C, strain sam2, stronger effect = lower value",1.01
same,normalized growth,[9],1.01
same,normalized growth,"S. cerevisiae deletion strains, locus YER110C, stronger effect = lower value",1.02
same,normalized growth,"S. cerevisiae deletion strains, locus YER155C, strain BEM2, stronger effect = lower value",1.01
same,normalized growth,"S. cerevisiae deletion strains, locus YER167W, strain BCK2, stronger effect = lower value",1.01
same,normalized growth,"S. cerevisiae deletion strains, locus YGL078C, strain dbp3, stronger effect = lower value",0.65 (active)
same,normalized growth,"S. cerevisiae deletion strains, locus YGL086W, strain mad1, stronger effect = lower value",1.05
same,normalized growth,"S. cerevisiae deletion strains, locus YGL248W, strain PDE1, stronger effect = lower value",1
same,normalized growth,[3],1.01
same,normalized growth,"S. cerevisiae deletion strains, locus YGR135W, strain pre9, stronger effect = lower value",1
same,normalized growth,"S. cerevisiae deletion strains, locus YGR252W, strain gcn5, stronger effect = lower value",0.969
same,normalized growth,[10],1.01
same,normalized growth,"S. cerevisiae deletion strains, locus YHR079C, strain IRE1 (second series), stronger effect = lower value",1.02
same,normalized growth,"S. cerevisiae deletion strains, locus YHR094C, strain hxt1, stronger effect = lower value",1.01
same,normalized growth,"S. cerevisiae deletion strains, locus YHR129C, strain ARP1, stronger effect = lower value",1.02
same,normalized growth,"S. cerevisiae deletion strains, locus YHR200W, strain rpn10, stronger effect = lower value",1
same,normalized growth,"S. cerevisiae deletion strains, locus YIL066C, strain RNR3, stronger effect = lower value",1.02
same,normalized growth,"S. cerevisiae deletion strains, locus YIL073C, strain SPO22, stronger effect = lower value",1.07
same,normalized growth,"S. cerevisiae deletion strains, locus YIL125W, strain kgd1, stronger effect = lower value",0.875 (active)
same,normalized growth,"S. cerevisiae deletion strains, locus YIR030C, strain dcg1, stronger effect = lower value",1.01
same,normalized growth,"S. cerevisiae deletion strains, locus YJL095W, strain BCK1, stronger effect = lower value",1.01
same,normalized growth,"S. cerevisiae deletion strains, locus YJL134W, strain LCB3, stronger effect = lower value",1.01
same,normalized growth,"S. cerevisiae deletion strains, locus YJL168C, strain set2, stronger effect = lower value",1.01
same,normalized growth,"S. cerevisiae deletion strains, locus YJL187C, strain SWE1 (second series), stronger effect = lower value",1.02
same,normalized growth,[11],1.01
same,normalized growth,[4],1.01
same,normalized growth,"S. cerevisiae deletion strains, locus YKL009W, strain mrt4, stronger effect = lower value",0.663 (active)
same,normalized growth,"S. cerevisiae deletion strains, locus YKL068W, stronger effect = lower value",0.979
same,normalized growth,"S. cerevisiae deletion strains, locus YKL085W, strain MDH1 (second series), stronger effect = lower value",0.932
same,normalized growth,"S. cerevisiae deletion strains, locus YKL085W, strain MDH1, stronger effect = lower value",0.932
same,normalized growth,"S. cerevisiae deletion strains, locus YKL190W, strain CNB1, stronger effect = lower value",1.01
same,normalized growth,"S. cerevisiae deletion strains, locus YKR001C, strain vps1, stronger effect = lower value",1.02
same,normalized growth,[12],1.04
same,normalized growth,"S. cerevisiae deletion strains, locus YLR058C, strain SHM2, stronger effect = lower value",1.01
same,normalized growth,"S. cerevisiae deletion strains, locus YLR102C, strain apc9, stronger effect = lower value",1.02
same,normalized growth,[13],1.02
same,normalized growth,"S. cerevisiae deletion strains, locus YLR268W, strain sec22, stronger effect = lower value",1.04
same,normalized growth,"S. cerevisiae deletion strains, locus YLR330W, strain CHS5, stronger effect = lower value",1.01
same,normalized growth,"S. cerevisiae deletion strains, locus YLR342W, strain FKS1 (second series), stronger effect = lower value",1.03
same,normalized growth,"S. cerevisiae deletion strains, locus YLR371W, strain rom2, stronger effect = lower value",1.03
same,normalized growth,"S. cerevisiae deletion strains, locus YLR418C, strain cdc73, stronger effect = lower value",0.991
same,normalized growth,"S. cerevisiae deletion strains, locus YML016C, strain PPZ1, stronger effect = lower value",1
same,normalized growth,"S. cerevisiae deletion strains, locus YML032C, strain rad52, stronger effect = lower value",0.999
same,normalized growth,"S. cerevisiae deletion strains, locus YML124C, strain tub3, stronger effect = lower value",1.01
same,normalized growth,"S. cerevisiae deletion strains, locus YMR078C, strain ctf18, stronger effect = lower value",1.01
same,normalized growth,"S. cerevisiae deletion strains, locus YMR223W, strain ubp8, stronger effect = lower value",0.987
same,normalized growth,[5],0.947
same,normalized growth,"S. cerevisiae deletion strains, locus YNL067W, strain RPL9B, stronger effect = lower value",1.01
same,normalized growth,[14],1.02
same,normalized growth,"S. cerevisiae deletion strains, locus YNL233W, strain BNI4, stronger effect = lower value",0.999
same,normalized growth,"S. cerevisiae deletion strains, locus YNL250W, strain rad50, stronger effect = lower value",0.814 (active)
same,normalized growth,"S. cerevisiae deletion strains, locus YNL271C, strain bni1, stronger effect = lower value",0.845 (active)
same,normalized growth,"S. cerevisiae deletion strains, locus YNL298W, strain CLA4, stronger effect = lower value",0.818 (active)
same,normalized growth,"S. cerevisiae deletion strains, locus YNL307C, strain MCK1, stronger effect = lower value",1.02
same,normalized growth,[6],1.01
same,normalized growth,"S. cerevisiae deletion strains, locus YNR052C, strain pop2, stronger effect = lower value",0.998
same,normalized growth,"S. cerevisiae deletion strains, locus YOL006C, strain TOP1, stronger effect = lower value",1.08
same,normalized growth,"S. cerevisiae deletion strains, locus YOL012C, strain htz1",0.773
same,normalized growth,"S. cerevisiae deletion strains, locus YOL147C, strain pex11, stronger effect = lower value",1.01
same,normalized growth,"S. cerevisiae deletion strains, locus YOR061W, strain CKA2, stronger effect = lower value",1.01
same,normalized growth,"S. cerevisiae deletion strains, locus YOR069W, strain VPS5, stronger effect = lower value",1.02
same,normalized growth,"S. cerevisiae deletion strains, locus YOR136W, strain idh2, stronger effect = lower value",1.04
same,normalized growth,"S. cerevisiae deletion strains, locus YOR144C, strain elg1, stronger effect = lower value",1.01
same,normalized growth,"S. cerevisiae deletion strains, locus YOR184W, strain ser1, stronger effect = lower value",1.02
same,normalized growth,"S. cerevisiae deletion strains, locus YOR316C, strain cot1, stronger effect = lower value",1.02
same,normalized growth,[15],1.01
same,normalized growth,"S. cerevisiae deletion strains, locus YPR119W, strain clb2, stronger effect = lower value",1.02
same,normalized growth,"S. cerevisiae deletion strains, locus YPR141C, strain kar3, stronger effect = lower value",0.896 (active)
same,normalized growth,"S. cerevisiae deletion strains, locus YPR163C, strain tif3, stronger effect = lower value",1.01
same,normalized growth,"S. cerevisiae deletion strains, locus YPR167C, strain met16, stronger effect = lower value",0.998
same,normalized growth,"S. cerevisiae deletion strains, strain wtn01, stronger effect = lower value",1.06
CSC1=NCN(Cc2ccccc2)CN1,normalized growth,[1],0.991
same,normalized growth,[7],0.996
same,normalized growth,[8],1
same,normalized growth,[2],1.01
same,normalized growth,[9],0.981
same,normalized growth,[3],1
same,normalized growth,[10],1.02
same,normalized growth,"S. cerevisiae deletion strains, locus YHR087W, strain rtc3, stronger effect = lower value",1
same,normalized growth,[11],1
same,normalized growth,[4],0.99
same,normalized growth,[12],0.969
same,normalized growth,"S. cerevisiae deletion strains, locus YLR058C, strain SHM2 (second series), stronger effect = lower value",1.01
same,normalized growth,"S. cerevisiae deletion strains, locus YLR085C, strain ARP6, stronger effect = lower value",0.954
same,normalized growth,[13],0.972
same,normalized growth,"S. cerevisiae deletion strains, locus YML094W, strain GIM5, stronger effect = lower value",0.981
same,normalized growth,"S. cerevisiae deletion strains, locus YMR219W, strain ESC1, stronger effect = lower value",0.986
same,normalized growth,"S. cerevisiae deletion strains, locus YMR263W, strain SAP30, stronger effect = lower value",1
same,normalized growth,[14],1.02
same,normalized growth,"S. cerevisiae deletion strains, locus YNL298W, strain CLA4 (second series), stronger effect = lower value",1
same,normalized growth,[6],0.972
same,normalized growth,"S. cerevisiae deletion strains, locus YNR030W, strain Alg12, stronger effect = lower value",0.977
same,normalized growth,"S. cerevisiae deletion strains, locus YPL055C, strain LGE1, stronger effect = lower value",1.06
same,normalized growth,[15],0.987
same,normalized growth,"S. cerevisiae deletion strains, locus YPR135W, strain CTF4, stronger effect = lower value",1.1
same,normalized growth,"S. cerevisiae strains, strain wild type, stronger effect = lower value",0.98
